Laboratory results from PMC7862700, “An all-to-all approach to the identification of sequence-specific readers for epigenetic DNA modifications on cytosine”.

Key:
Assay in all cases: DAPPL (digital affinity profiling via proximity ligation, sequencing); 10 mM Tris-HCl pH 7.5, 50 mM NaCl, 1 mM DTT, 4% glycerol, room temperature, 30 min; GST-TFs on glutathione beads, 16-mer random dsDNA library, 0.1% formaldehyde crosslink after washing; high values mean tight binding
Details in all cases: protein: recombinant; tags: N-terminal GST; dsDNA, one strand shown
[1] = biological target: T1, ERF (Homo sapiens, UniProt P50548 1-548)
T1 sequence: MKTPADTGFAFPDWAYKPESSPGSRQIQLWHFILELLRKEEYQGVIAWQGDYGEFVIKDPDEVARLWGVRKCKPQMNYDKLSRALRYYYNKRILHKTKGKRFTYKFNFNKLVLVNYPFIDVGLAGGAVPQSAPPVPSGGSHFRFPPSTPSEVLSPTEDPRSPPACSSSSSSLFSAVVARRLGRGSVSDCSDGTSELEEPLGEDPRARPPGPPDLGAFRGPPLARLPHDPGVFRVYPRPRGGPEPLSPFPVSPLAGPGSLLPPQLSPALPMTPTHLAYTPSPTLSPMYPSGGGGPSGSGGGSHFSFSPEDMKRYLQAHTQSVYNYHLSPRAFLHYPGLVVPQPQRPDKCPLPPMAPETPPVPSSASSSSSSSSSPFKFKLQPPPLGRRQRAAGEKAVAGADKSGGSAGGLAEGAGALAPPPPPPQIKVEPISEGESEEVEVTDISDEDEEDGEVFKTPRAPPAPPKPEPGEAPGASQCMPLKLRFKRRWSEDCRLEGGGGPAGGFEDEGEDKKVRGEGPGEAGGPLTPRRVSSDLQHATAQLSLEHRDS
Method in brief: (§1)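 After expression in yeast as GST fusions, human transcription factors were bound to glutathione beads, DNA-barcoded and mixed with a tag-only sample. The pools were incubated with 200 nmole of a 16-mer random double-stranded DNA library in Tris/NaCl/DTT/glycerol buffer (30 min, room temperature), washed and crosslinked with 0.1% formaldehyde. Proximity ligation with BsaI/T4 ligase ran for 1 h at 37 °C, before PCR amplification and sequencing on an Illumina NextSeq500. Binding signal is a hexamer's read frequency for a factor divided by its frequency for the tag-only sample.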

[2] = biological target: T2, ETV3L (Homo sapiens, UniProt Q6ZN32 1-361)
T2 sequence: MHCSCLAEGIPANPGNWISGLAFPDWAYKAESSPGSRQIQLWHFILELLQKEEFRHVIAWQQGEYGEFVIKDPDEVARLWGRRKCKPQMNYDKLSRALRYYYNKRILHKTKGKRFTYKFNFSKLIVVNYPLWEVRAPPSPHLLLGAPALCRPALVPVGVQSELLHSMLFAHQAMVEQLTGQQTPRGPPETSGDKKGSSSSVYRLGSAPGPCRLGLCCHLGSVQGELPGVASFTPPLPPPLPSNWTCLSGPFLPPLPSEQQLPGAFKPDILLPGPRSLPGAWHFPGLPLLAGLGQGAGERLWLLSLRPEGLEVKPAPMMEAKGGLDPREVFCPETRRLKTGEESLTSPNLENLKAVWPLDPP
Method in brief: as §1

[3] = biological target: T3, ETS2 (Homo sapiens, UniProt P15036 1-469)
T3 sequence: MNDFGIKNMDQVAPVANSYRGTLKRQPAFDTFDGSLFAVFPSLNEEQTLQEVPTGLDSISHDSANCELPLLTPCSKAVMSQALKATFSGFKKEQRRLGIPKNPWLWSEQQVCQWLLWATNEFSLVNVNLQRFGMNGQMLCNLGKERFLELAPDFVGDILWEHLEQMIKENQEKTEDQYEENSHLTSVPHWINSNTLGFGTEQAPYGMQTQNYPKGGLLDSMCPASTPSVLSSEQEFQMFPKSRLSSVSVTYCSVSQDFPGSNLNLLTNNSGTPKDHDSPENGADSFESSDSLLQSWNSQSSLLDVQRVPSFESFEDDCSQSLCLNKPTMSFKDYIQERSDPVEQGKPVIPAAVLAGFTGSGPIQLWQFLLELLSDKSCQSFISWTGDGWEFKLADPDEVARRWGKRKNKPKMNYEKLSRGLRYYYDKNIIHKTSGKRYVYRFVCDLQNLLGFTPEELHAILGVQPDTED
Method in brief: as §1

[4] = biological target: T4, SPDEF (Homo sapiens, UniProt O95238 1-335)
T4 sequence: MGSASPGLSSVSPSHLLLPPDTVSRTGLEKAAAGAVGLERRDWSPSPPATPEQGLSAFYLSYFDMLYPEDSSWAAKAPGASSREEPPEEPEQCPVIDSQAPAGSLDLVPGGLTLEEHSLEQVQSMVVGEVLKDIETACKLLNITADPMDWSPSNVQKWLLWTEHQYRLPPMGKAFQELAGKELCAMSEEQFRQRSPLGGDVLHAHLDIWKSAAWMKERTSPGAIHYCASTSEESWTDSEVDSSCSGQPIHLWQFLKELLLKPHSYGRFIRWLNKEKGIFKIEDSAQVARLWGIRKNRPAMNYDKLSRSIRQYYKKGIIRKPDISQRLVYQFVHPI
Method in brief: as §1

[5] = biological target: T5, ETV7 (Homo sapiens, UniProt Q9Y603 1-341)
T5 sequence: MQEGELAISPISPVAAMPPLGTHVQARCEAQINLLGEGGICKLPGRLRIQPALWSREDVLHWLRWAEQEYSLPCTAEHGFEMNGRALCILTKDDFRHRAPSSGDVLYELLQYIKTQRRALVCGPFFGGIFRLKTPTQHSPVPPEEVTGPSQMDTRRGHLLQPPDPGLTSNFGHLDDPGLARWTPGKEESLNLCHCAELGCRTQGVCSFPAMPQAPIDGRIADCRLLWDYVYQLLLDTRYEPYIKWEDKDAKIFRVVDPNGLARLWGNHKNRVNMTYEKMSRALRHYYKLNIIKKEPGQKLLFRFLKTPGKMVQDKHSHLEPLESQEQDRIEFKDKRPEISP
Method in brief: as §1

[6] = biological target: T6, ELF5 (Homo sapiens, UniProt Q9UKW6-2 1-255)
T6 sequence: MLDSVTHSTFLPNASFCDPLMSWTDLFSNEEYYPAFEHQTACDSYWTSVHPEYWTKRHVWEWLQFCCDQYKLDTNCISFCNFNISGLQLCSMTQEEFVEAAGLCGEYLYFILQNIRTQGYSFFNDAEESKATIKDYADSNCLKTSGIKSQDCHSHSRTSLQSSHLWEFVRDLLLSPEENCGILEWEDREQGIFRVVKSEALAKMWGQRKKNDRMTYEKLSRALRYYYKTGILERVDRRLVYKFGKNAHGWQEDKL
Method in brief: as §1

[7] = biological target: T7, ETV3 (Homo sapiens, UniProt P41162-2 1-143)
T7 sequence: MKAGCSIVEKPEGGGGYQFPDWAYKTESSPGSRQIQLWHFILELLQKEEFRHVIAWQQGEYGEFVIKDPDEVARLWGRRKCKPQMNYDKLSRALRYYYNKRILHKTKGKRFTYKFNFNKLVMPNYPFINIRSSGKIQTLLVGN
Method in brief: as §1

[8] = biological target: ETV6 (Homo sapiens, UniProt P41212 1-452)
Method in brief: as §1

Chain of ETV6 (P41212 whole entry): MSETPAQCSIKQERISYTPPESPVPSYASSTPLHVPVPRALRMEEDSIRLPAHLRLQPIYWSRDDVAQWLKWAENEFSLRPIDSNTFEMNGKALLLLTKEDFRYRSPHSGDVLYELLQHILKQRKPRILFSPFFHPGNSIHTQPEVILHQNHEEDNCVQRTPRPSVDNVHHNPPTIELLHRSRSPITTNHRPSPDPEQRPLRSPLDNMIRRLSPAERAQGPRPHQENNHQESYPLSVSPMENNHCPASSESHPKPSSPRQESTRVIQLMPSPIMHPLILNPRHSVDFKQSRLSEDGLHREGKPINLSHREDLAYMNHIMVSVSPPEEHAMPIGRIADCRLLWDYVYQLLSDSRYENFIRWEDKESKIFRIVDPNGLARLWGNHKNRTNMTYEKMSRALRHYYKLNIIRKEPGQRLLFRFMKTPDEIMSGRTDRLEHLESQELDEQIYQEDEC

Sequence | binding signal [1] | binding signal [2] | binding signal [3] | binding signal [4] | binding signal [5] | binding signal [6] | binding signal [7] | binding signal [8]
TGCCAT | 1.17 fold enrichment (6-mer frequency, TF over GST control) | 1.09 fold enrichment (6-mer frequency, TF over GST control) | 1.05 fold enrichment (6-mer frequency, TF over GST control) | 1.19 fold enrichment (6-mer frequency, TF over GST control) | 1.09 fold enrichment (6-mer frequency, TF over GST control) | 1.08 fold enrichment (6-mer frequency, TF over GST control) | 1.2 fold enrichment (6-mer frequency, TF over GST control) | 1.1 fold enrichment (6-mer frequency, TF over GST control)
TTGCAA | 1.15 fold enrichment (6-mer frequency, TF over GST control) | 1.19 fold enrichment (6-mer frequency, TF over GST control) | 1.1 fold enrichment (6-mer frequency, TF over GST control) | 1.25 fold enrichment (6-mer frequency, TF over GST control) | 1.19 fold enrichment (6-mer frequency, TF over GST control) | 1.12 fold enrichment (6-mer frequency, TF over GST control) | 1.18 fold enrichment (6-mer frequency, TF over GST control) | 1.16 fold enrichment (6-mer frequency, TF over GST control)
TCGACG | 1.02 fold enrichment (6-mer frequency, TF over GST control) | 1 fold enrichment (6-mer frequency, TF over GST control) | 1.07 fold enrichment (6-mer frequency, TF over GST control) | 1.05 fold enrichment (6-mer frequency, TF over GST control) | 1.05 fold enrichment (6-mer frequency, TF over GST control) | 1.01 fold enrichment (6-mer frequency, TF over GST control) |  | 1.07 fold enrichment (6-mer frequency, TF over GST control)
CAAGAA | 1.12 fold enrichment (6-mer frequency, TF over GST control) | 1.09 fold enrichment (6-mer frequency, TF over GST control) | 1.07 fold enrichment (6-mer frequency, TF over GST control) | 1.06 fold enrichment (6-mer frequency, TF over GST control) | 1.14 fold enrichment (6-mer frequency, TF over GST control) | 1.08 fold enrichment (6-mer frequency, TF over GST control) |  | 1.04 fold enrichment (6-mer frequency, TF over GST control)
GAAAAC | 1.11 fold enrichment (6-mer frequency, TF over GST control) | 1.13 fold enrichment (6-mer frequency, TF over GST control) | 1.11 fold enrichment (6-mer frequency, TF over GST control) | 1.07 fold enrichment (6-mer frequency, TF over GST control) | 1.13 fold enrichment (6-mer frequency, TF over GST control) | 1.16 fold enrichment (6-mer frequency, TF over GST control) |  | 1.06 fold enrichment (6-mer frequency, TF over GST control)
TTCAGT | 1.09 fold enrichment (6-mer frequency, TF over GST control) | 1.13 fold enrichment (6-mer frequency, TF over GST control) | 1 fold enrichment (6-mer frequency, TF over GST control) | 1.07 fold enrichment (6-mer frequency, TF over GST control) | 1.04 fold enrichment (6-mer frequency, TF over GST control) | 1.05 fold enrichment (6-mer frequency, TF over GST control) |  | 1.06 fold enrichment (6-mer frequency, TF over GST control)
AAACTT | 1.36 fold enrichment (6-mer frequency, TF over GST control) | 1.24 fold enrichment (6-mer frequency, TF over GST control) | 1.32 fold enrichment (6-mer frequency, TF over GST control) | 1.1 fold enrichment (6-mer frequency, TF over GST control) | 1.22 fold enrichment (6-mer frequency, TF over GST control) | 1.43 fold enrichment (6-mer frequency, TF over GST control) | 1.34 fold enrichment (6-mer frequency, TF over GST control) | 1.29 fold enrichment (6-mer frequency, TF over GST control)
TAGGGT | 1.15 fold enrichment (6-mer frequency, TF over GST control) | 1.03 fold enrichment (6-mer frequency, TF over GST control) | 1.02 fold enrichment (6-mer frequency, TF over GST control) | 1.12 fold enrichment (6-mer frequency, TF over GST control) | 1.11 fold enrichment (6-mer frequency, TF over GST control) | 1.06 fold enrichment (6-mer frequency, TF over GST control) |  | 1.04 fold enrichment (6-mer frequency, TF over GST control)
AAGTTT | 1.39 fold enrichment (6-mer frequency, TF over GST control) | 1.46 fold enrichment (6-mer frequency, TF over GST control) | 1.39 fold enrichment (6-mer frequency, TF over GST control) | 1.37 fold enrichment (6-mer frequency, TF over GST control) | 1.37 fold enrichment (6-mer frequency, TF over GST control) | 1.55 fold enrichment (6-mer frequency, TF over GST control) | 1.53 fold enrichment (6-mer frequency, TF over GST control) | 1.55 fold enrichment (6-mer frequency, TF over GST control)
ATACCA | 1.06 fold enrichment (6-mer frequency, TF over GST control) | 1.08 fold enrichment (6-mer frequency, TF over GST control) | 1.06 fold enrichment (6-mer frequency, TF over GST control) | 1 fold enrichment (6-mer frequency, TF over GST control) | 1.02 fold enrichment (6-mer frequency, TF over GST control) | 1.03 fold enrichment (6-mer frequency, TF over GST control) |  | 1.01 fold enrichment (6-mer frequency, TF over GST control)
TGCGTA | 1.15 fold enrichment (6-mer frequency, TF over GST control) | 1.17 fold enrichment (6-mer frequency, TF over GST control) | 1.19 fold enrichment (6-mer frequency, TF over GST control) | 1.12 fold enrichment (6-mer frequency, TF over GST control) | 1.01 fold enrichment (6-mer frequency, TF over GST control) | 1.1 fold enrichment (6-mer frequency, TF over GST control) |  | 1.11 fold enrichment (6-mer frequency, TF over GST control)
TGTGTT | 1.08 fold enrichment (6-mer frequency, TF over GST control) | 1.15 fold enrichment (6-mer frequency, TF over GST control) | 1.06 fold enrichment (6-mer frequency, TF over GST control) | 1.21 fold enrichment (6-mer frequency, TF over GST control) | 1.19 fold enrichment (6-mer frequency, TF over GST control) | 1.11 fold enrichment (6-mer frequency, TF over GST control) |  | 1.08 fold enrichment (6-mer frequency, TF over GST control)
GTAATG | 1.12 fold enrichment (6-mer frequency, TF over GST control) | 1.11 fold enrichment (6-mer frequency, TF over GST control) | 1.07 fold enrichment (6-mer frequency, TF over GST control) | 1.15 fold enrichment (6-mer frequency, TF over GST control) | 1.05 fold enrichment (6-mer frequency, TF over GST control) | 1.1 fold enrichment (6-mer frequency, TF over GST control) |  | 1.03 fold enrichment (6-mer frequency, TF over GST control)
TTATAG | 1.24 fold enrichment (6-mer frequency, TF over GST control) | 1.28 fold enrichment (6-mer frequency, TF over GST control) | 1.33 fold enrichment (6-mer frequency, TF over GST control) | 1.19 fold enrichment (6-mer frequency, TF over GST control) | 1.24 fold enrichment (6-mer frequency, TF over GST control) | 1.15 fold enrichment (6-mer frequency, TF over GST control) |  | 1.16 fold enrichment (6-mer frequency, TF over GST control)
CAAATC | 1.12 fold enrichment (6-mer frequency, TF over GST control) | 1.1 fold enrichment (6-mer frequency, TF over GST control) | 1.09 fold enrichment (6-mer frequency, TF over GST control) | 1.26 fold enrichment (6-mer frequency, TF over GST control) | 1.13 fold enrichment (6-mer frequency, TF over GST control) | 1.08 fold enrichment (6-mer frequency, TF over GST control) |  | 1.05 fold enrichment (6-mer frequency, TF over GST control)
